Screening results from PubChem.
Rpn11 inh: Rpn11 (human) deubiquitinase inhibition; human 26S proteasome, Ub4-pepOG fluorescence polarization; 20S core pre-blocked with epoxomicin; O00487; AID 588493; calls only at 20 µM; hit rate 0.59% among 360,000;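 active = inhibition at 20 µM, scaled to each plate's controls, above about 33%, limit read from the data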
Target sequence (O00487 whole entry, looked up): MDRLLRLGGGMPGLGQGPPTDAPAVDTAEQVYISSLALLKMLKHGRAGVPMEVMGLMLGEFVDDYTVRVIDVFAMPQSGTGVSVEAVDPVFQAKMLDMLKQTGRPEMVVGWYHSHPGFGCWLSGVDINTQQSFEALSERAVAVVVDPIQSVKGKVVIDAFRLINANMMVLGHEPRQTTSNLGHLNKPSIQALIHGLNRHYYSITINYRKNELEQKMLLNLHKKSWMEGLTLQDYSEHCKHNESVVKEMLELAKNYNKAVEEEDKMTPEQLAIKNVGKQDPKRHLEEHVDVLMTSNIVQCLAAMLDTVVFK
Neddyl block: inhibitors of human cullin neddylation; P61081+Q13564; hit rate 0.58% among 360,000; AID 651699; TR-FRET cullin neddylation, biochemical; inhibition, % at 25 µM; in the data active = inhibition above about 36%
PKA-R2B activ: activators of human PKA-R2B complex; P22694+P31323; PKA-R2B holoenzyme dissociation, Cy5-IP20 fluorescence polarization; R2B truncated from residue 108, S112A mutant; 0% DMSO only, 100% 113 µM cGMP; activation, % at 11.4 µM; hit rate 0.079% among 340,000; AID 504700;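 active = activation above a cutoff set at the mean over all compounds plus 3 SD, cut at about 18% in these data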;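 note: higher means more holoenzyme dissociation and a rise in polarization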
PKA-R1A act: activators of PKA-R1A complex; PKA-R1A dissociation, Cy5-IP20 fluorescence polarization; scaled: DMSO 0%, 113 µM cGMP 100%; AID 504707; P00514+P68181; activation, % at 11.4 µM; hit rate 0.083% among 340,000;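 active = percent activation above the mean of all tested compounds plus 3 SD, cut at about 19% in these data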;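 note: higher means more PKAc released from R1A so a rise in polarization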
Neddyl inh conf: confirmation of human cullin neddylation inhibitors; shares compounds with Neddyl block; TR-FRET cullin neddylation biochemical assay; calls only at 25 µM; hit rate 13% among 1,800; in the data active = inhibition above about 40%;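 note: neddylation substrate is the cullin 1 ring ligase complex with SKP2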
* marks the source's active call; other numbers are inactive results; i = inactive; . = no result shown; + = active, no number. Shown are actives, neighbours in structure and some others; about 1.3% of the full set was active somewhere.

SMILES	Rpn11 inh	Neddyl block	PKA-R2B activ	PKA-R1A act	Neddyl inh conf
CCc1c(C)c(C#N)c2nc3ccccc3n2c1NCCOC	i	40.7*	1.4	8.8	.
Cc1cc(-c2ccc3c(c2)COc2c4ccccc4nn2-3)on1	i	43.5*	-10.8	-10.6	i
CCC(=O)N(C)C[C@H]1Oc2ncc(C#Cc3ccncc3)cc2C(=O)N([C@@H](C)CO)C[C@@H]1C	i	-5.7	-1.2	-21.4	.
Cn1cnc(S(=O)(=O)Nc2ccc(OC(F)(F)F)cc2)c1	i	8.1	1.6	-10.4	.
CC(NC(=O)C1=CC=CN2CCS(=O)(=O)N=C12)c1ccc(Cl)c(Cl)c1 (stereo not drawn)	i	43.6*	-0.9	-6.1	+
O=S(=O)(c1cccs1)N1CN(Cc2ccccc2)c2nc3ccccc3nc21	i	40.8*	-8.6	-8.2	i
O=C(N/N=C/c1cn(Cc2ccccc2)c2ccccc12)c1ccncc1	i	19.6	5.5	-8.1	.
CCC(NC(=O)c1ccccc1O)c1ccccc1 (stereo not drawn)	i	49.2*	-1.0	4.6	i
COc1cccc(CNc2ccc3[nH]c(=O)[nH]c3c2)c1OCc1ccc(F)cc1	i	43.4*	12.9	-4.9	i
CN=C1c2cc3cc(OC)ccc3n2CCN1Cc1ccccc1	i	41.0*	-14.2	-11.5	i
COc1ccccc1C(CNC(=O)c1ccc(C)c(S(=O)(=O)N2CCCCC2)c1)N1CCCC1 (stereo not drawn)	i	7.3	-2.9	-8.1	.
CN(C)c1ccc(/C=C/c2c([N+](=O)[O-])c(=O)n(C)c(=O)n2C)cc1	i	43.6*	-6.1	-5.1	i
CCOc1cc(/C=C(/C#N)c2nc3ccccc3[nH]2)ccc1OCc1ccc(C(=O)O)o1	i	38.4*	-6.4	-7.9	i
CN(C)C(=O)c1c(-c2ccccc2)oc2ccc(O)cc12	i	44.9*	2.6	5.7	i
CCOC(=O)CSc1ccc2nnc(-c3cccnc3)n2n1	i	54.6*	-4.0	0.1	.
O=C(c1ccc(F)cc1)N1CCN(c2ccc(N3CCOCC3)nn2)CC1	i	.	-6.7	-2.8	.
O=[N+]([O-])c1ccccc1/C=C/C=N/n1c(-c2cc(-c3ccccc3)n[nH]2)n[nH]c1=S	i	81.1*	-5.7	-2.2	i
COc1ccc(C(=O)CCC(=O)N2CCN(c3ccc(N4CCOCC4)nn3)CC2)cc1	i	44.5*	8.2	-7.3	.
CC(=O)Oc1oc(-c2ccccc2)nc1C=Nc1ccc(N(C)C)cc1	i	6.1	-1.9	10.6	.
CCc1nc(Nc2ccc(N3CCN(C(C)=O)CC3)cc2)c2oc3ccccc3c2n1	i	38.3*	10.9	1.6	i
CC(=O)c1ccc(-c2ccc(C(=O)NCC(c3ccc(F)cc3)N3CCOCC3)o2)cc1 (stereo not drawn)	i	57.4*	-8.9	4.0	+
COCOCCn1cc(CN2CCS(=O)(=O)N(Cc3ccc(-c4ccc(Cl)c(Cl)c4)cc3)C(C)C2=O)nn1 (stereo not drawn)	i	-13.0	-1.9	-4.6	.
COc1ccc(C2/C(=C(/O)c3ccc(C)cc3)C(=O)C(=O)N2C)c(OC)c1 (stereo not drawn)	i	-6.0	0.1	-2.2	.
CC(NC(=O)C1=CC=CN2CCS(=O)(=O)N=C12)c1ccc(Cl)cc1Cl (stereo not drawn)	i	55.2*	-1.6	7.0	.
COC(=O)/C=C/c1ccc(OC(=O)c2ccncc2)cc1	i	10.8	-10.8	7.2	.
SMILES	Rpn11 inh	Neddyl block	PKA-R2B activ	PKA-R1A act	Neddyl inh conf
Nc1ncnc2c1ncn2[C@@H]1O[C@H](CNS(=O)(=O)c2cc(S(=O)(=O)c3ccccc3)cs2)[C@@H](O)[C@H]1O	i	-9.7	-0.4	-3.1	.
Cc1cccc(OC(C)C(=O)Nc2ccc3c(c2)OCCO3)c1 (stereo not drawn)	i	-17.3	-6.5	-7.0	.
COc1cc(C(CC(=O)N2CCCC2)c2c(OC)cc(OC)c3ccc(=O)oc23)cc(OC)c1OC (stereo not drawn)	i	12.1	-20.9	-2.9	.
C=CCNC(=O)COc1cc(C)cc(C)c1C	i	0.4	4.7	-1.7	.
Cc1ccc(Cn2c(=N)c(C(=O)NCc3ccco3)cc3c(=O)n4ccccc4nc32)cc1	i	62.9*	-17.6	-4.3	.
Cc1c(C)n(CCCN(C)C)c2ncnc(Nc3ccccc3)c12	i	41.9*	-7.4	-6.3	i
c1ccc2c(c1)-c1cccc3cncc-2c13	i	40.1*	5.1	1.2	i
CCOC(=O)c1cnc2cc3c(cn2c1=O)CCCC3	i	39.7*	0.4	-6.2	.
CCN1C(=O)CS/C1=N\S(=O)(=O)c1ccccc1	i	3.6	-4.8	-3.7	.
COc1cc(OC)nc(Oc2cc(/C=N/O)ccc2OC)n1	i	1.6	-1.3	-1.4	.
O=C(Nc1ccc2c(c1)OCO2)c1cc(-c2ccc(O)cc2)on1	i	52.0*	-1.0	-13.9	+
COc1ccccc1N=Nc1nc(-c2ccccc2)c(-c2ccccc2)[nH]1	i	-82.2	9.0	-9.6	.
COc1ccc(C(CC(=O)N2CCN(c3ccccc3)CC2)c2c(OC)cc(OC)c3ccc(=O)oc23)cc1 (stereo not drawn)	i	33.3*	1.1	-1.0	i
COc1cc(NC(=O)c2ccc(Cl)cc2Cl)ccc1-c1cc2ccccc2oc1=O	i	-63.1	-8.7	-1.4	.
O=C(CCc1ccccc1)c1nnc(-c2ccccc2)o1	i	-9.1	-5.7	-7.9	.
Cc1ccc(C)c(N2C(=O)C3C4C=CC(CC4)C3C2=O)c1 (stereo not drawn)	i	5.5	0.7	5.9	.
Cn1c(SCc2ccc(Cl)cc2)nnc1-c1ccc2nonc2c1	i	42.2*	17.9	-4.3	i
CC(C)C(NCC(=O)Nc1ccccc1C(=O)NC1CC1)c1ccccc1 (stereo not drawn)	i	1.4	-7.3	-3.5	.
COC(=O)CCN1CCc2cc(N=Nc3ccc([N+](=O)[O-])cc3)ccc21	i	-17.4	.	.	.
O=c1cc(CN2CCN(Cc3ccc(F)cc3)C(CCO)C2)[nH]c2ccccc12 (stereo not drawn)	i	5.3	-7.4	-3.0	.
CCCc1cc(=O)n2[nH]c(-c3ccc(OC)cc3)nc2n1	i	32.0	0.0	-5.3	.
COc1cc(NC(=O)CCNC(=O)Cn2cnc3ccccc3c2=O)cc(OC)c1OC	i	6.1	-7.2	-6.9	.
CCOC(=O)C1=C(C)NC(C)=C(C(=O)OCC)C1C(=O)OCC(=O)NC(C)c1ccccc1 (stereo not drawn)	i	45.1*	10.0	2.0	.
S=c1[nH]c(-c2ccccc2)cn1/N=C/c1ccc(Br)cc1	i	41.8*	6.1	2.6	i
COc1ccc(/C=N/NC(=O)c2cccs2)c2ccccc12	i	46.0*	-0.3	-5.6	i
NNC(=O)COc1ccc(-c2nccc(-c3ccc(F)cc3)n2)cc1	i	-18.3	-6.3	-6.1	.
